{
  "source": "paper PMC11006913",
  "experiment_in_all_cases": "PBM; 200 nM protein, PBS",
  "settings_in_all_cases": "dsDNA, one strand shown",
  "key": {"HESX1 [1]": {"molecular_target": "HESX1 (Homo sapiens, UniProt Q9UBX0 95-180, R165K)", "sequence (Q9UBX0 95-180 R165K)": "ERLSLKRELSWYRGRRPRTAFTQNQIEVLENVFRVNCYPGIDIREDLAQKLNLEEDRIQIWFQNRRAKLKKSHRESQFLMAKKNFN"}, "HESX1 [2]": {"molecular_target": "HESX1 (Homo sapiens, UniProt Q9UBX0 95-180)", "sequence (Q9UBX0 95-180)": "as the sequence (Q9UBX0 95-180 R165K) above, with K71R counted along it"}, "PRRX1 [3]": {"molecular_target": "PRRX1 (Homo sapiens, UniProt P54821 80-166, F113S)", "sequence (P54821 80-166 F113S)": "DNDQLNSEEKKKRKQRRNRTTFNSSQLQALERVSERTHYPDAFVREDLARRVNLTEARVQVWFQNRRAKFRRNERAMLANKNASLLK"}, "ALX1 [4]": {"molecular_target": "ALX1 (Homo sapiens, UniProt Q15699 118-204, L144V)", "sequence (Q15699 118-204 L144V)": "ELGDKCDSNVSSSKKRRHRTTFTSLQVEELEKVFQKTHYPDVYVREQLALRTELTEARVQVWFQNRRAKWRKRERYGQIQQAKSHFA"}, "PITX2": {"molecular_target": "PITX2 (Homo sapiens, UniProt Q99697 72-157)"}, "ALX1 [5]": {"molecular_target": "ALX1 (Homo sapiens, UniProt Q15699 118-204, L144R)", "sequence (Q15699 118-204 L144R)": "as the sequence (Q15699 118-204 L144V) above, with V27R counted along it"}, "HESX1 [6]": {"molecular_target": "HESX1 (Homo sapiens, UniProt Q9UBX0 95-180, R109Q)", "sequence (Q9UBX0 95-180 R109Q)": "as the sequence (Q9UBX0 95-180 R165K) above, with R15Q, K71R counted along it"}, "HESX1 [7]": {"molecular_target": "HESX1 (Homo sapiens, UniProt Q9UBX0 95-180, P111T)", "sequence (Q9UBX0 95-180 P111T)": "as the sequence (Q9UBX0 95-180 R165K) above, with P17T, K71R counted along it"}, "HESX1 [8]": {"molecular_target": "HESX1 (Homo sapiens, UniProt Q9UBX0 95-180, F115L)", "sequence (Q9UBX0 95-180 F115L)": "as the sequence (Q9UBX0 95-180 R165K) above, with F21L, K71R counted along it"}, "ALX1 [9]": {"molecular_target": "ALX1 (Homo sapiens, UniProt Q15699 118-204)", "sequence (Q15699 118-204)": "as the sequence (Q15699 118-204 L144V) above, with V27L counted along it"}, "PRRX1 [10]": {"molecular_target": "PRRX1 (Homo sapiens, UniProt P54821 80-166)", "sequence (P54821 80-166)": "as the sequence (P54821 80-166 F113S) above, with S34F counted along it"}, "ALX4 [11]": {"molecular_target": "ALX4 (Homo sapiens, UniProt Q9H161 200-286)", "sequence (Q9H161 200-286)": "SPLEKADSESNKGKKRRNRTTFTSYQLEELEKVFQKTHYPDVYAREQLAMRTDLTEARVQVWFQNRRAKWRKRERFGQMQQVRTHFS"}, "ALX4 [12]": {"molecular_target": "ALX4 (Homo sapiens, UniProt Q9H161 200-286, Q225E)", "sequence (Q9H161 200-286 Q225E)": "as the sequence (Q9H161 200-286) above, with Q26E counted along it"}, "VAX1 [13]": {"molecular_target": "VAX1 (Homo sapiens, UniProt Q5SQQ9 86-172)", "sequence (Q5SQQ9 86-172)": "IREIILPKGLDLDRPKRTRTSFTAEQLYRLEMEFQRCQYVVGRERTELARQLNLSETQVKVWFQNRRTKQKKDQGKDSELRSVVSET"}, "VAX1 [14]": {"molecular_target": "VAX1 (Homo sapiens, UniProt Q5SQQ9 86-172, T142I)", "sequence (Q5SQQ9 86-172 T142I)": "as the sequence (Q5SQQ9 86-172) above, with T57I counted along it"}, "VAX1 [15]": {"molecular_target": "VAX1 (Homo sapiens, UniProt Q5SQQ9 86-172, K157R)", "sequence (Q5SQQ9 86-172 K157R)": "as the sequence (Q5SQQ9 86-172) above, with K72R counted along it"}, "HOXD13 [16]": {"molecular_target": "HOXD13 (Homo sapiens, UniProt P35453 263-343, T313R)", "sequence (P35453 263-343 T313R)": "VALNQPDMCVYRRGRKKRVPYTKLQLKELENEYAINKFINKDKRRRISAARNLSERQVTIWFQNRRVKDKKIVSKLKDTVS"}, "HOXD13 [17]": {"molecular_target": "HOXD13 (Homo sapiens, UniProt P35453 263-343)", "sequence (P35453 263-343)": "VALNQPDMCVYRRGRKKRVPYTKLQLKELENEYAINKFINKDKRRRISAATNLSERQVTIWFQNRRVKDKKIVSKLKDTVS"}, "HOXD13 [18]": {"molecular_target": "HOXD13 (Homo sapiens, UniProt P35453 263-343, T313A)", "sequence (P35453 263-343 T313A)": "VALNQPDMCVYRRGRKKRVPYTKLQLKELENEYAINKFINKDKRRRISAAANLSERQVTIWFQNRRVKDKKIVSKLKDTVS"}, "HOXC10 [19]": {"molecular_target": "HOXC10 (Homo sapiens, UniProt Q9NYD6 254-340)", "sequence (Q9NYD6 254-340)": "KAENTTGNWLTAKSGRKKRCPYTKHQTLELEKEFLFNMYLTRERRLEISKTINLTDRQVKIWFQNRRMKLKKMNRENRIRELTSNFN"}, "HOXC10 [20]": {"molecular_target": "HOXC10 (Homo sapiens, UniProt Q9NYD6 254-340, K271E)", "sequence (Q9NYD6 254-340 K271E)": "as the sequence (Q9NYD6 254-340) above, with K18E counted along it"}},
  "data": [
    {"sequence": "ATTAAGGA", "values": [
      {"measurement": "binding signal", "setting": "HESX1 [1]", "value": "8.58 upbm affinity estimate (log intensity, higher = more binding, comparable within an allelic series)"},
      {"measurement": "binding signal", "setting": "HESX1 [2]", "value": "9.12 upbm affinity estimate (log intensity, higher = more binding, comparable within an allelic series)"}
    ]},
    {"sequence": "CCATAATA", "values": [
      {"measurement": "binding signal", "setting": "HESX1 [1]", "value": "8.68 upbm affinity estimate (log intensity, higher = more binding, comparable within an allelic series)"},
      {"measurement": "binding signal", "setting": "HESX1 [2]", "value": "8.79 upbm affinity estimate (log intensity, higher = more binding, comparable within an allelic series)"}
    ]},
    {"sequence": "TAGCTTAA", "values": [
      {"measurement": "binding signal", "setting": "HESX1 [1]", "value": "7.4 upbm affinity estimate (log intensity, higher = more binding, comparable within an allelic series)"},
      {"measurement": "binding signal", "setting": "HESX1 [2]", "value": "7.51 upbm affinity estimate (log intensity, higher = more binding, comparable within an allelic series)"}
    ]},
    {"sequence": "ACGGAAGG", "values": [
      {"measurement": "binding signal", "setting": "HESX1 [1]", "value": "6.5 upbm affinity estimate (log intensity, higher = more binding, comparable within an allelic series)"},
      {"measurement": "binding signal", "setting": "PRRX1 [3]", "value": "9.38 upbm affinity estimate (log intensity, higher = more binding, comparable within an allelic series)"},
      {"measurement": "binding signal", "setting": "HESX1 [2]", "value": "6.36 upbm affinity estimate (log intensity, higher = more binding, comparable within an allelic series)"},
      {"measurement": "binding signal", "setting": "ALX1 [4]", "value": "6.56 upbm affinity estimate (log intensity, higher = more binding, comparable within an allelic series)"},
      {"measurement": "binding signal", "setting": "PITX2", "value": "7.95 upbm affinity estimate (log intensity, higher = more binding, comparable within an allelic series)"},
      {"measurement": "binding signal", "setting": "ALX1 [5]", "value": "6.44 upbm affinity estimate (log intensity, higher = more binding, comparable within an allelic series)"},
      {"measurement": "binding signal", "setting": "HESX1 [6]", "value": "6.53 upbm affinity estimate (log intensity, higher = more binding, comparable within an allelic series)"},
      {"measurement": "binding signal", "setting": "HESX1 [7]", "value": "6.63 upbm affinity estimate (log intensity, higher = more binding, comparable within an allelic series)"},
      {"measurement": "binding signal", "setting": "HESX1 [8]", "value": "6.5 upbm affinity estimate (log intensity, higher = more binding, comparable within an allelic series)"},
      {"measurement": "binding signal", "setting": "ALX1 [9]", "value": "6.35 upbm affinity estimate (log intensity, higher = more binding, comparable within an allelic series)"},
      {"measurement": "binding signal", "setting": "PRRX1 [10]", "value": "9.17 upbm affinity estimate (log intensity, higher = more binding, comparable within an allelic series)"}
    ]},
    {"sequence": "CTCTCCAG", "values": [
      {"measurement": "binding signal", "setting": "HESX1 [1]", "value": "6.3 upbm affinity estimate (log intensity, higher = more binding, comparable within an allelic series)"},
      {"measurement": "binding signal", "setting": "ALX4 [11]", "value": "7.91 upbm affinity estimate (log intensity, higher = more binding, comparable within an allelic series)"},
      {"measurement": "binding signal", "setting": "ALX4 [12]", "value": "7.91 upbm affinity estimate (log intensity, higher = more binding, comparable within an allelic series)"},
      {"measurement": "binding signal", "setting": "HESX1 [2]", "value": "6.32 upbm affinity estimate (log intensity, higher = more binding, comparable within an allelic series)"},
      {"measurement": "binding signal", "setting": "HESX1 [6]", "value": "6.51 upbm affinity estimate (log intensity, higher = more binding, comparable within an allelic series)"},
      {"measurement": "binding signal", "setting": "VAX1 [13]", "value": "7 upbm affinity estimate (log intensity, higher = more binding, comparable within an allelic series)"},
      {"measurement": "binding signal", "setting": "HESX1 [7]", "value": "6.4 upbm affinity estimate (log intensity, higher = more binding, comparable within an allelic series)"},
      {"measurement": "binding signal", "setting": "HESX1 [8]", "value": "6.42 upbm affinity estimate (log intensity, higher = more binding, comparable within an allelic series)"},
      {"measurement": "binding signal", "setting": "VAX1 [14]", "value": "7.16 upbm affinity estimate (log intensity, higher = more binding, comparable within an allelic series)"},
      {"measurement": "binding signal", "setting": "VAX1 [15]", "value": "7.01 upbm affinity estimate (log intensity, higher = more binding, comparable within an allelic series)"}
    ]},
    {"sequence": "CGCGCGAG", "values": [
      {"measurement": "binding signal", "setting": "HESX1 [1]", "value": "6.55 upbm affinity estimate (log intensity, higher = more binding, comparable within an allelic series)"},
      {"measurement": "binding signal", "setting": "ALX4 [11]", "value": "8.39 upbm affinity estimate (log intensity, higher = more binding, comparable within an allelic series)"},
      {"measurement": "binding signal", "setting": "ALX4 [12]", "value": "8.37 upbm affinity estimate (log intensity, higher = more binding, comparable within an allelic series)"},
      {"measurement": "binding signal", "setting": "HESX1 [2]", "value": "6.52 upbm affinity estimate (log intensity, higher = more binding, comparable within an allelic series)"},
      {"measurement": "binding signal", "setting": "HOXD13 [16]", "value": "9.52 upbm affinity estimate (log intensity, higher = more binding, comparable within an allelic series)"},
      {"measurement": "binding signal", "setting": "HOXD13 [17]", "value": "9.48 upbm affinity estimate (log intensity, higher = more binding, comparable within an allelic series)"},
      {"measurement": "binding signal", "setting": "HESX1 [6]", "value": "6.5 upbm affinity estimate (log intensity, higher = more binding, comparable within an allelic series)"},
      {"measurement": "binding signal", "setting": "HESX1 [7]", "value": "6.55 upbm affinity estimate (log intensity, higher = more binding, comparable within an allelic series)"},
      {"measurement": "binding signal", "setting": "HOXD13 [18]", "value": "9.67 upbm affinity estimate (log intensity, higher = more binding, comparable within an allelic series)"},
      {"measurement": "binding signal", "setting": "HESX1 [8]", "value": "6.44 upbm affinity estimate (log intensity, higher = more binding, comparable within an allelic series)"}
    ]},
    {"sequence": "AATGTAAG", "values": [
      {"measurement": "binding signal", "setting": "HESX1 [1]", "value": "7.66 upbm affinity estimate (log intensity, higher = more binding, comparable within an allelic series)"},
      {"measurement": "binding signal", "setting": "HESX1 [2]", "value": "7.68 upbm affinity estimate (log intensity, higher = more binding, comparable within an allelic series)"}
    ]},
    {"sequence": "CAATAATG", "values": [
      {"measurement": "binding signal", "setting": "HESX1 [1]", "value": "8.97 upbm affinity estimate (log intensity, higher = more binding, comparable within an allelic series)"},
      {"measurement": "binding signal", "setting": "HESX1 [2]", "value": "9.26 upbm affinity estimate (log intensity, higher = more binding, comparable within an allelic series)"}
    ]},
    {"sequence": "AGAGGCAC", "values": [
      {"measurement": "binding signal", "setting": "HESX1 [1]", "value": "6.29 upbm affinity estimate (log intensity, higher = more binding, comparable within an allelic series)"},
      {"measurement": "binding signal", "setting": "ALX4 [11]", "value": "8.1 upbm affinity estimate (log intensity, higher = more binding, comparable within an allelic series)"},
      {"measurement": "binding signal", "setting": "ALX4 [12]", "value": "8.02 upbm affinity estimate (log intensity, higher = more binding, comparable within an allelic series)"},
      {"measurement": "binding signal", "setting": "HESX1 [2]", "value": "6.48 upbm affinity estimate (log intensity, higher = more binding, comparable within an allelic series)"},
      {"measurement": "binding signal", "setting": "HESX1 [6]", "value": "6.44 upbm affinity estimate (log intensity, higher = more binding, comparable within an allelic series)"},
      {"measurement": "binding signal", "setting": "HESX1 [7]", "value": "6.5 upbm affinity estimate (log intensity, higher = more binding, comparable within an allelic series)"},
      {"measurement": "binding signal", "setting": "HESX1 [8]", "value": "6.64 upbm affinity estimate (log intensity, higher = more binding, comparable within an allelic series)"}
    ]},
    {"sequence": "CGGCTAGC", "values": [
      {"measurement": "binding signal", "setting": "HESX1 [1]", "value": "6.5 upbm affinity estimate (log intensity, higher = more binding, comparable within an allelic series)"},
      {"measurement": "binding signal", "setting": "HOXC10 [19]", "value": "9.98 upbm affinity estimate (log intensity, higher = more binding, comparable within an allelic series)"},
      {"measurement": "binding signal", "setting": "PRRX1 [3]", "value": "9.18 upbm affinity estimate (log intensity, higher = more binding, comparable within an allelic series)"},
      {"measurement": "binding signal", "setting": "HESX1 [2]", "value": "6.49 upbm affinity estimate (log intensity, higher = more binding, comparable within an allelic series)"},
      {"measurement": "binding signal", "setting": "HOXC10 [20]", "value": "10 upbm affinity estimate (log intensity, higher = more binding, comparable within an allelic series)"},
      {"measurement": "binding signal", "setting": "HESX1 [6]", "value": "6.39 upbm affinity estimate (log intensity, higher = more binding, comparable within an allelic series)"},
      {"measurement": "binding signal", "setting": "HESX1 [7]", "value": "6.54 upbm affinity estimate (log intensity, higher = more binding, comparable within an allelic series)"},
      {"measurement": "binding signal", "setting": "HESX1 [8]", "value": "6.45 upbm affinity estimate (log intensity, higher = more binding, comparable within an allelic series)"},
      {"measurement": "binding signal", "setting": "PRRX1 [10]", "value": "9.46 upbm affinity estimate (log intensity, higher = more binding, comparable within an allelic series)"}
    ]}
  ]
}
